# Test results taken from the supplement of paper PMC4466140.
# Key:
# Test in all cases: SPOT peptide array binding signal intensity (averaged, normalized) (arbitrary units (background-subtracted, floor 0; scale differs between SH3 domains)); higher = stronger binding of the SH3 domain to the peptide
# CaNbp2 = biological target: CaNbp2
# Procedure, shortened: (§1)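 Binding signal refers to normalized, background-subtracted spot intensity averaged over replicates, expressed in arbitrary units that differ between domains. GST-fused SH3 domains from four yeast species were incubated at 10 μg/ml overnight at 4°C on cellulose membranes of synthetic 15-mer peptides with cysteines replaced by serines. Bound protein was detected with anti-GST antibody, an HRP anti-mouse secondary and luminol, and quantified with Genespotter.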
# CaRvs167 = biological target: CaRvs167
# Procedure, shortened: as §1
# CaRvs167-3 = biological target: CaRvs167-3
# Procedure, shortened: as §1
# CaSho1 = biological target: CaSho1
# Procedure, shortened: as §1
# CaSla1-D1-D2 = biological target: CaSla1-D1-D2
# Procedure, shortened: as §1
# CaSla1-D3 = biological target: CaSla1-D3
# Procedure, shortened: as §1
# ScAbp1 = biological target: ScAbp1
# Procedure, shortened: as §1
# ScBbc1 = biological target: ScBbc1
# Procedure, shortened: as §1
# ScBem1-D1 = biological target: ScBem1-D1
# Procedure, shortened: as §1
# ScBzz1-D1 = biological target: ScBzz1-D1
# Procedure, shortened: as §1
# ScBzz1-D2 = biological target: ScBzz1-D2
# Procedure, shortened: as §1
# ScCyk3 = biological target: ScCyk3
# Procedure, shortened: as §1
# ScFus1 = biological target: ScFus1
# Procedure, shortened: as §1
# ScHof1 = biological target: ScHof1
# Procedure, shortened: as §1
# ScHse1 = biological target: ScHse1
# Procedure, shortened: as §1
# ScLsb1 = biological target: ScLsb1
# Procedure, shortened: as §1
# ScLsb2 = biological target: ScLsb2
# Procedure, shortened: as §1
# ScLsb3 = biological target: ScLsb3
# Procedure, shortened: as §1
# ScLsb4 = biological target: ScLsb4
# Procedure, shortened: as §1
# ScMyo3 = biological target: ScMyo3
# Procedure, shortened: as §1
# ScMyo5 = biological target: ScMyo5
# Procedure, shortened: as §1
# ScNbp2 = biological target: ScNbp2
# Procedure, shortened: as §1
# ScPex13 = biological target: ScPex13
# Procedure, shortened: as §1
# ScRvs167 = biological target: ScRvs167
# Procedure, shortened: as §1
# ScSho1 = biological target: ScSho1
# Procedure, shortened: as §1
# ScSla1-D1-D2 = biological target: ScSla1-D1-D2
# Procedure, shortened: as §1
# ScSla1-D3 = biological target: ScSla1-D3
# Procedure, shortened: as §1
# SpAbp1-D1 = biological target: SpAbp1-D1
# Procedure, shortened: as §1
# SpBbc1 = biological target: SpBbc1
# Procedure, shortened: as §1
# SpBzz1-D1 = biological target: SpBzz1-D1
# Procedure, shortened: as §1
# SpBzz1-D2 = biological target: SpBzz1-D2
# Procedure, shortened: as §1
# SpCyk3 = biological target: SpCyk3
# Procedure, shortened: as §1
# SpHof1 = biological target: SpHof1
# Procedure, shortened: as §1
# SpHof1-2 = biological target: SpHof1-2
# Procedure, shortened: as §1
# SpHof1-3 = biological target: SpHof1-3
# Procedure, shortened: as §1
# SpHse1 = biological target: SpHse1
# Procedure, shortened: as §1
# SpLsb1 = biological target: SpLsb1
# Procedure, shortened: as §1
# SpLsb4 = biological target: SpLsb4
# Procedure, shortened: as §1
# SpMyo1 = biological target: SpMyo1
# Procedure, shortened: as §1
# SpNbp2 = biological target: SpNbp2
# Procedure, shortened: as §1
# SpPex13 = biological target: SpPex13
# Procedure, shortened: as §1
# SpRvs167 = biological target: SpRvs167
# Procedure, shortened: as §1
# SpSla1-D1-D2 = biological target: SpSla1-D1-D2
# Procedure, shortened: as §1
# SpSla1-D3 = biological target: SpSla1-D3
# Procedure, shortened: as §1
# AgAbp1 = biological target: AgAbp1
# Procedure, shortened: as §1
# AgBbc1 = biological target: AgBbc1
# Procedure, shortened: as §1
# AgBem1-D1 = biological target: AgBem1-D1
# Procedure, shortened: as §1
# AgBzz1-D1 = biological target: AgBzz1-D1
# Procedure, shortened: as §1
# AgBzz1-D2 = biological target: AgBzz1-D2
# Procedure, shortened: as §1
# AgCyk3 = biological target: AgCyk3
# Procedure, shortened: as §1
# AgFus1 = biological target: AgFus1
# Procedure, shortened: as §1
# AgHof1 = biological target: AgHof1
# Procedure, shortened: as §1
# AgHse1 = biological target: AgHse1
# Procedure, shortened: as §1
# AgLsb1 = biological target: AgLsb1
# Procedure, shortened: as §1
# AgLsb4 = biological target: AgLsb4
# Procedure, shortened: as §1
# AgMyo5 = biological target: AgMyo5
# Procedure, shortened: as §1
# AgNbp2 = biological target: AgNbp2
# Procedure, shortened: as §1
# AgRvs167 = biological target: AgRvs167
# Procedure, shortened: as §1
# AgSho1 = biological target: AgSho1
# Procedure, shortened: as §1
# AgSla1-D1-D2 = biological target: AgSla1-D1-D2
# Procedure, shortened: as §1
# AgSla1-D3 = biological target: AgSla1-D3
# Procedure, shortened: as §1
# CaAbp1-D1 = biological target: CaAbp1-D1
# Procedure, shortened: as §1
# CaAbp1-D2 = biological target: CaAbp1-D2
# Procedure, shortened: as §1
# CaBbc1 = biological target: CaBbc1
# Procedure, shortened: as §1
# CaBem1-D1 = biological target: CaBem1-D1
# Procedure, shortened: as §1
# CaBzz1-D1 = biological target: CaBzz1-D1
# Procedure, shortened: as §1
# CaBzz1-D2 = biological target: CaBzz1-D2
# Procedure, shortened: as §1
# CaCyk3 = biological target: CaCyk3
# Procedure, shortened: as §1
# CaFus1 = biological target: CaFus1
# Procedure, shortened: as §1
# CaHof1 = biological target: CaHof1
# Procedure, shortened: as §1
# CaHse1 = biological target: CaHse1
# Procedure, shortened: as §1
# CaLsb1 = biological target: CaLsb1
# Procedure, shortened: as §1
# CaLsb4 = biological target: CaLsb4
# Procedure, shortened: as §1
# CaMyo5 = biological target: CaMyo5
# Procedure, shortened: as §1
binder,measurement,setting,value
VFQFQMPTTPISTKM,SPOT peptide array binding signal intensity,CaNbp2,985
same,SPOT peptide array binding signal intensity,CaRvs167,32.7
same,SPOT peptide array binding signal intensity,CaRvs167-3,4.5
same,SPOT peptide array binding signal intensity,CaSho1,922
same,SPOT peptide array binding signal intensity,CaSla1-D1-D2,404
same,SPOT peptide array binding signal intensity,CaSla1-D3,454
same,SPOT peptide array binding signal intensity,ScAbp1,4
same,SPOT peptide array binding signal intensity,ScBbc1,≤ 0
same,SPOT peptide array binding signal intensity,ScBem1-D1,1
same,SPOT peptide array binding signal intensity,ScBzz1-D1,10
same,SPOT peptide array binding signal intensity,ScBzz1-D2,25
same,SPOT peptide array binding signal intensity,ScCyk3,13
same,SPOT peptide array binding signal intensity,ScFus1,327
same,SPOT peptide array binding signal intensity,ScHof1,≤ 0
same,SPOT peptide array binding signal intensity,ScHse1,254
same,SPOT peptide array binding signal intensity,ScLsb1,46.5
same,SPOT peptide array binding signal intensity,ScLsb2,≤ 0
same,SPOT peptide array binding signal intensity,ScLsb3,282
same,SPOT peptide array binding signal intensity,ScLsb4,124
same,SPOT peptide array binding signal intensity,ScMyo3,20.8
same,SPOT peptide array binding signal intensity,ScMyo5,8
same,SPOT peptide array binding signal intensity,ScNbp2,636
same,SPOT peptide array binding signal intensity,ScPex13,186
same,SPOT peptide array binding signal intensity,ScRvs167,11.8
same,SPOT peptide array binding signal intensity,ScSho1,530
same,SPOT peptide array binding signal intensity,ScSla1-D1-D2,245
same,SPOT peptide array binding signal intensity,ScSla1-D3,228
same,SPOT peptide array binding signal intensity,SpAbp1-D1,21
same,SPOT peptide array binding signal intensity,SpBbc1,2.5
same,SPOT peptide array binding signal intensity,SpBzz1-D1,324
same,SPOT peptide array binding signal intensity,SpBzz1-D2,4.25
same,SPOT peptide array binding signal intensity,SpCyk3,4
same,SPOT peptide array binding signal intensity,SpHof1,52.5
same,SPOT peptide array binding signal intensity,SpHof1-2,36.5
same,SPOT peptide array binding signal intensity,SpHof1-3,18.5
same,SPOT peptide array binding signal intensity,SpHse1,456
same,SPOT peptide array binding signal intensity,SpLsb1,4.5
same,SPOT peptide array binding signal intensity,SpLsb4,349
same,SPOT peptide array binding signal intensity,SpMyo1,85.5
same,SPOT peptide array binding signal intensity,SpNbp2,272
same,SPOT peptide array binding signal intensity,SpPex13,124
same,SPOT peptide array binding signal intensity,SpRvs167,27
same,SPOT peptide array binding signal intensity,SpSla1-D1-D2,3
same,SPOT peptide array binding signal intensity,SpSla1-D3,297
WTQRRGPLVVYAEDN,SPOT peptide array binding signal intensity,AgAbp1,≤ 0
same,SPOT peptide array binding signal intensity,AgBbc1,7
same,SPOT peptide array binding signal intensity,AgBem1-D1,102
same,SPOT peptide array binding signal intensity,AgBzz1-D1,11
same,SPOT peptide array binding signal intensity,AgBzz1-D2,22.5
same,SPOT peptide array binding signal intensity,AgCyk3,0.5
same,SPOT peptide array binding signal intensity,AgFus1,35.5
same,SPOT peptide array binding signal intensity,AgHof1,15.5
same,SPOT peptide array binding signal intensity,AgHse1,20.5
same,SPOT peptide array binding signal intensity,AgLsb1,4
same,SPOT peptide array binding signal intensity,AgLsb4,17.5
same,SPOT peptide array binding signal intensity,AgMyo5,3
same,SPOT peptide array binding signal intensity,AgNbp2,≤ 0
same,SPOT peptide array binding signal intensity,AgRvs167,1.17
same,SPOT peptide array binding signal intensity,AgSho1,4
same,SPOT peptide array binding signal intensity,AgSla1-D1-D2,20
same,SPOT peptide array binding signal intensity,AgSla1-D3,2
same,SPOT peptide array binding signal intensity,CaAbp1-D1,≤ 0
same,SPOT peptide array binding signal intensity,CaAbp1-D2,≤ 0
same,SPOT peptide array binding signal intensity,CaBbc1,27.2
same,SPOT peptide array binding signal intensity,CaBem1-D1,3
same,SPOT peptide array binding signal intensity,CaBzz1-D1,286
same,SPOT peptide array binding signal intensity,CaBzz1-D2,142
same,SPOT peptide array binding signal intensity,CaCyk3,18
same,SPOT peptide array binding signal intensity,CaFus1,190
same,SPOT peptide array binding signal intensity,CaHof1,1.5
same,SPOT peptide array binding signal intensity,CaHse1,6.25
same,SPOT peptide array binding signal intensity,CaLsb1,6.5
same,SPOT peptide array binding signal intensity,CaLsb4,29.5
same,SPOT peptide array binding signal intensity,CaMyo5,26
same,SPOT peptide array binding signal intensity,CaNbp2,44.5
same,SPOT peptide array binding signal intensity,CaRvs167,12.2
same,SPOT peptide array binding signal intensity,CaRvs167-3,3.5
same,SPOT peptide array binding signal intensity,CaSho1,32
same,SPOT peptide array binding signal intensity,CaSla1-D1-D2,≤ 0
same,SPOT peptide array binding signal intensity,CaSla1-D3,0.25
same,SPOT peptide array binding signal intensity,ScAbp1,1
same,SPOT peptide array binding signal intensity,ScBbc1,≤ 0
same,SPOT peptide array binding signal intensity,ScBem1-D1,11.5
same,SPOT peptide array binding signal intensity,ScBzz1-D1,28
same,SPOT peptide array binding signal intensity,ScBzz1-D2,58
same,SPOT peptide array binding signal intensity,ScCyk3,10
same,SPOT peptide array binding signal intensity,ScFus1,28.5
same,SPOT peptide array binding signal intensity,ScHof1,0.5
same,SPOT peptide array binding signal intensity,ScHse1,140
same,SPOT peptide array binding signal intensity,ScLsb1,3.5
same,SPOT peptide array binding signal intensity,ScLsb2,≤ 0
same,SPOT peptide array binding signal intensity,ScLsb3,5
same,SPOT peptide array binding signal intensity,ScLsb4,≤ 0
same,SPOT peptide array binding signal intensity,ScMyo3,16
same,SPOT peptide array binding signal intensity,ScMyo5,9
same,SPOT peptide array binding signal intensity,ScNbp2,1.5
same,SPOT peptide array binding signal intensity,ScPex13,1
same,SPOT peptide array binding signal intensity,ScRvs167,20.8
same,SPOT peptide array binding signal intensity,ScSho1,≤ 0
same,SPOT peptide array binding signal intensity,ScSla1-D1-D2,≤ 0
same,SPOT peptide array binding signal intensity,ScSla1-D3,9
same,SPOT peptide array binding signal intensity,SpAbp1-D1,6
same,SPOT peptide array binding signal intensity,SpBbc1,2.75
same,SPOT peptide array binding signal intensity,SpBzz1-D1,458
same,SPOT peptide array binding signal intensity,SpBzz1-D2,≤ 0
same,SPOT peptide array binding signal intensity,SpCyk3,7
same,SPOT peptide array binding signal intensity,SpHof1,29.5
same,SPOT peptide array binding signal intensity,SpHof1-2,22.5
same,SPOT peptide array binding signal intensity,SpHof1-3,23
same,SPOT peptide array binding signal intensity,SpHse1,66.2
same,SPOT peptide array binding signal intensity,SpLsb1,≤ 0
same,SPOT peptide array binding signal intensity,SpLsb4,31
same,SPOT peptide array binding signal intensity,SpMyo1,16
same,SPOT peptide array binding signal intensity,SpNbp2,2
same,SPOT peptide array binding signal intensity,SpPex13,19
same,SPOT peptide array binding signal intensity,SpRvs167,16
same,SPOT peptide array binding signal intensity,SpSla1-D1-D2,3
same,SPOT peptide array binding signal intensity,SpSla1-D3,6
